TGFb SMAD3 inh – inhibitors of TGF-b signaling | HepG2 CAGA-GFP TGF-b/SMAD3 reporter, GFP fluorescence, 18 h; TGF-beta stimulated, 500 pg/mL final | AID 588855 | Potency, µM (doses to about 46.1 µM), usual class: inhibitors | 410,000 tested, 1.2% active; also: nearly all actives have a fitted effect of over 65% in size
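HEPG2 CAGA-GFP, 1000 cells/well; 2 h settle, 37 C; cpd via pin tool; TGF-b 500 pg/mL final; 18 h, 37 C; GFP imaging ex488/em500-530; %Activity normalised to -TGF-b and +DMSO controls; CRC fit, curve class.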
TDP1 cell CPT – DT40-hTDP1 cell growth loss with CPT. AID 686979. chicken DT40 Tdp1-/-;hTDP1 cells + 20 nM CPT, ATP luminescence, 48 h. Potency, µM (titrated, usually from 46.2 µM), actives largely listed as inhibitors. 420,000 tested, 12% active; also: nearly all actives have a fitted effect of over 55% in size
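Chicken DT40 Tdp1-/- cells stably complemented with human TDP1 were seeded at 400 cells/well in medium containing 20 nM camptothecin, exposed to pin-transferred compounds, and grown at 37 °C for at least 48 hr. Viability was read as ATP luminescence.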
TDP1 block – blocks human tyrosyl-DNA phosphodiesterase 1; Potency, µM (titrated, usually from 130 µM), actives largely listed as inhibitors; AID 485290; recombinant TDP1, AlphaScreen DNA substrate cleavage; 350,000 tested, 0.28% active; Q9NUW8; also: nearly all actives have a fitted effect of over 40% in size
Target sequence (Q9NUW8 whole entry, looked up): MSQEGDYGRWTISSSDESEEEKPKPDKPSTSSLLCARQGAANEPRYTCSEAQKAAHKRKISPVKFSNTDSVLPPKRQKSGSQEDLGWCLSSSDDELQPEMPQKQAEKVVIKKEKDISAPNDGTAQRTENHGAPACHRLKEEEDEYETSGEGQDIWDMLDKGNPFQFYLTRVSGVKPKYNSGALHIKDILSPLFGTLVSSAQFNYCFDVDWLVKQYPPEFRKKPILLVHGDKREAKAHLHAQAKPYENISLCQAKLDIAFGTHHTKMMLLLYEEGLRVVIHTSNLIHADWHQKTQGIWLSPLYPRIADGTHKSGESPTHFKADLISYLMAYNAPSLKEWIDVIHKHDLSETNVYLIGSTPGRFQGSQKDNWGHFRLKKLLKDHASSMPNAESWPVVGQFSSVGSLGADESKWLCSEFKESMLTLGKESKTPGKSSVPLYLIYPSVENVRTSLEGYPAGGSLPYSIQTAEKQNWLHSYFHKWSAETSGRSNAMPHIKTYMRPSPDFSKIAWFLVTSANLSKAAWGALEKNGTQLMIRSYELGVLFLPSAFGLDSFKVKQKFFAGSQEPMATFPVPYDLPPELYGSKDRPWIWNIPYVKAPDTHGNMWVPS
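Steps: enzyme plus compound, 15 min RT; add biotin/phosphotyrosine-FITC oligonucleotide (15 nM final), react 5 min; add donor/acceptor beads (10 ug/ml final), 10 min; read AlphaScreen. Tdp1 at 1 nM final.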
HepG2 tox – HepG2 cytotoxicity, counter-screen for TGF-b inhibitors. AID 588856. 410,000 tested, 0.76% active. HepG2 CAGA-GFP viability, ATP luminescence, 18 h. Potency, µM (titrated, usually from 46.1 µM), hits mostly cytotoxic
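CellTiter-Glo luminescence gave cytotoxicity after 18 hours at 37 degrees C. The cells were HepG2 CAGA-GFP in 1% FBS DMEM, stimulated with 500 pg/mL TGF-beta after compound addition. %Activity was normalised to no-cell wells (complete cell-killing) and DMSO (no toxicity), and curves were fitted and classified.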
IL1B secr inh – inflammasome signaling inhibition, IL-1 beta readout | THP-1 LPS/ATP IL-1B secretion, AlphaLISA, 16 h; stronger effect = lower value | activity change, % at 57.5 µM | 360,000 tested, 4.7% active | AID 743279; in the data active = activity change below about -50%; inconclusive = mostly about -30% to -49%
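Secreted IL-1B measured by AlphaLISA bead assay after 16 h compound exposure of THP-1 cells; compounds (final up to 57.5 uM) added 1 h before LPS (250 ng/mL) and ATP (1.25 mM) stimulation; lower signal means less secretion.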
DT40 TDP1 no CPT – qHTS for Inhibitors of human tyrosyl-DNA phosphodiesterase 1 (TDP1): qHTS in cells in absence of CPT; Potency, µM (series often up to 46.2 µM), actives largely listed as inhibitors; AID 686978, 2013; 420,000 tested, 15% active; DT40 Tdp1-/- hTDP1 cells, no CPT, ATP luminescence, 48 h; also: nearly all actives have a fitted effect of over 55% in size
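Seeded 400 DT40-hTDP1 cells/well (vehicle DMSO, no 20 nM CPT); pinned compounds; ≥48 hr at 37 °C; CellTiter-Glo luminescence as viability measure.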
Hits are given with their value; i = inactive; ? = inconclusive; nt = no result given; [ ] = remark or other dose. Hits are enriched below; roughly 19% of the tested compounds scored in any of these assays. Unless noted, calls follow the shape of the dose curve; as a rule, active = well fitted curve in the direction sought with a large enough effect; inconclusive = small, poorly fitted or top-dose-only effect, or another doubt; inactive = no such curve, though single readings can be large; an effect the other way counts as inactive or inconclusive.

SMILES	TGFb SMAD3 inh	TDP1 cell CPT	TDP1 block	HepG2 tox	IL1B secr inh	DT40 TDP1 no CPT
CC(=O)CCC(=O)NC1CCCc2c1cnn2-c1ccc(C(C)(C)C)cc1 (stereo not given)	i	?	nt	i	i	?
COc1ccc2nc(SCC(=O)c3c(C)[nH]c4ccccc34)nc(C)c2c1	i	i	i	i	nt	i
COc1ccc(OC)c(S(=O)(=O)N2CCC(C(=O)Nc3ccc(C)c(C)c3)CC2)c1	i	16.4µM	i	i	i	20.6µM
CCN1CCN(Cc2ccc(NC(=O)c3ccc(C)c(NC(=O)c4nccnc4N)c3)cc2C(F)(F)F)CC1	?	?	i	i	-93	21µM
O=C(Nc1cccc(-c2nc3cccnc3s2)c1)C1c2ccccc2Oc2ccccc21	i	?	?	i	i	?
O=S(=O)(c1ccc(Cl)cc1)c1nc(-c2cccs2)oc1SCc1ccccc1F	i	16µM	i	i	nt	23µM
CC(=O)c1cccc(NC(=O)c2ccc(OCc3c(C)noc3C)cc2)c1	i	i	i	i	i	i
NC1=NC[C@H](c2ccccc2)N1CCCCC1CCCCC1	?	5.2µM	i	i	-83	7.3µM
CC(C)CN(CCNC(=O)c1cc(-c2ccc(Cl)s2)nc2ccccc12)CC(C)C	i	i	i	i	nt	i
COc1ccc(/C=C2\SC(=S)N(CCC(=O)NCCCn3ccnc3)C2=O)cc1	?	?	i	i	i	16µM
O=C(CSc1nc(=O)n(Cc2ccncc2)c2c1CCC2)Nc1ccccc1	i	i	i	i	nt	i
C[C@]12CCC3C(CC[C@H]4CCCC[C@]34C)C1CC[C@@]2(O)CNCCO (stereo not given in full)	i	13µM	nt	i	i	?
Cc1noc(C)c1COc1ccc(CC(=O)NCc2ccccc2)cc1	?	0.65µM	i	i	i	0.52µM
CC1Sc2ccc(S(=O)(=O)N(C)Cc3ccccc3)cc2NC1=O (stereo not given)	i	i	i	i	i	i
COC(=O)c1c(SC)nc2ccccc2c1OCc1ccccc1C	i	?	nt	i	nt	13µM
Cc1ccc(S(=O)(=O)c2nc(-c3cccs3)oc2N2CCC(C)CC2)cc1	?	23.1µM	i	i	nt	10.3µM
O=C(NCCCN1CCN(c2ccccc2F)CC1)C1COc2ccccc2C1 (stereo not given)	i	25.9µM	i	i	nt	?
O=C(Cn1cc(COc2ccc(Br)cc2[N+](=O)[O-])nn1)c1ccc(O)cc1	i	?	nt	i	i	i
O=S1(=O)NCC23CCC(CC21)O3 (stereo not given)	i	nt	i	i	nt	nt
c1ccc(Oc2nc(NC3CCCCC3)c3[nH]cnc3n2)cc1	nt	nt	i	nt	nt	nt
CC(C)(C)c1ccc(C(O)c2ncc(-c3cccc(F)c3)[nH]2)cc1 (stereo not given)	?	15µM	nt	i	i	?
O=C(CS(=O)(=O)c1ccc2ccccc2c1)N1CCCCCC1	i	?	i	i	?	i
O=C(NCC1CCCN1S(=O)(=O)c1cccs1)c1cccc([N+](=O)[O-])c1 (stereo not given)	i	?	nt	i	i	i
O/C=c1\ccc2cccc3nc(C(F)(F)F)nc1c23	i	10.3µM	nt	i	i	20.6µM
CC(=O)Nc1nc(-c2ccc3c(c2)OCO3)cs1	i	?	nt	i	-53	i
SMILES	TGFb SMAD3 inh	TDP1 cell CPT	TDP1 block	HepG2 tox	IL1B secr inh	DT40 TDP1 no CPT
COc1ccc(OC)c(NC(=O)COc2ccc(S(=O)(=O)N3CCCC3)cc2)c1	?	i	nt	i	i	?
CCOC(=O)c1ccc(NC(=O)C2COc3ccccc3O2)cc1 (stereo not given)	i	i	nt	i	i	?
CC(=O)c1ccc(N2CCN(S(=O)(=O)c3ccc4c(c3)C(Cl)(Cl)C(=O)N4)CC2)cc1	22µM	nt	nt	i	nt	nt
O=C(NC(=S)N1CCCCCC1)c1cccc([N+](=O)[O-])c1	i	?	i	i	i	16.4µM
Cc1c(/C=N/NC(N)=O)c2ccccn2c1C(=O)c1ccc(F)cc1	i	?	i	i	-70.1	9.2µM
CC(=O)c1ccc2ccccc2c1OC(=O)c1ccncc1	i	?	nt	i	i	26µM
COc1cccc(CNC(=O)c2ccc(NS(=O)(=O)c3ccc4[nH]c(=O)[nH]c4c3)cc2)c1	i	i	i	i	i	i
Cn1cccc1/C=N\NC(=O)Cc1ccc(Br)c2ccccc12	i	15µM	i	i	i	10µM
COC(=O)N1CCC2(CC1)CCN(c1ncccn1)CC2	nt	i	nt	nt	nt	i
Cc1ccc(S(=O)(=O)NC(=O)COc2ccc([N+](=O)[O-])cc2)cc1	?	i	i	i	i	i
Cc1noc(C)c1COc1cccc(C(=O)NCCc2c[nH]c3ccccc23)c1	i	13µM	i	i	i	21µM
CC(=O)N1C2(C=CC1(C)C(=O)NCc1cc(F)cc(C(F)(F)F)c1)CCCCC2 (stereo not given)	nt	nt	i	nt	nt	nt
CCOC(=O)N1CCC(NC(=O)c2ccc3c(c2)N(Cc2ccc(Cl)cc2)C(=O)c2ccccc2S3=O)CC1 (stereo not given)	?	?	i	i	nt	23.1µM
CC(Oc1ccc(Cl)cc1Cl)c1nc(-c2ccc(NC(=O)c3ccncc3)cc2)no1 (stereo not given)	?	15µM	i	i	i	8.2µM
COc1ccc(C(C)=O)cc1CN1C(=O)C(C)ON=C1c1cccc(C(F)(F)F)c1 (stereo not given)	i	?	nt	i	i	16µM
Cc1cccc(Cn2c(C)c(C)c3cc(C(=O)NCc4ccc(C)o4)ccc32)c1	?	?	i	i	nt	?
CC(=NO)C1CCC2C3CCC4=CC(=NO)CCC4(C)C3C(O)CC12C (stereo not given)	i	13µM	nt	i	i	16µM
COC(=O)[C@@H](Cc1ccccc1)NC(=O)NCCc1c[nH]c2ccccc12	?	i	nt	i	-97.9	?
CCOc1ccccc1NC(=O)c1ccccc1-c1ccccc1	i	?	i	i	i	23µM
CCNc1nc(NC(C)(C)C)nc(N2CCCC2)n1	i	18µM	i	i	i	?
CNNC(=S)NCCC1=CCCCC1	i	i	i	i	i	i
COc1ccc(NC(=O)N2CC[C@@]3(CCCN(C(=O)c4ccncc4)C3)C2)cc1	nt	i	nt	nt	nt	i
COc1ccc(N(CC(=O)NCCc2cccc(C)c2)S(=O)(=O)c2c(C)nn(C)c2C)cc1	i	?	i	i	nt	?
